Assay outcomes from PubChem.
An excerpt weighted towards active compounds, which were near 2.4% of everything screened.
D2 PAM-1: positively modulates the human D2 dopamine receptor allosterically | HEK293 T-REx D2, calcium flux, EC20 dopamine potentiation | AID 485347 | P14416 | potentiation, % at 10 µM | hit rate 0.34% among 340,000;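 active = potentiation over 3 SD above the plate norm, cut at about 30% in these data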
Target sequence (P14416 whole entry, looked up): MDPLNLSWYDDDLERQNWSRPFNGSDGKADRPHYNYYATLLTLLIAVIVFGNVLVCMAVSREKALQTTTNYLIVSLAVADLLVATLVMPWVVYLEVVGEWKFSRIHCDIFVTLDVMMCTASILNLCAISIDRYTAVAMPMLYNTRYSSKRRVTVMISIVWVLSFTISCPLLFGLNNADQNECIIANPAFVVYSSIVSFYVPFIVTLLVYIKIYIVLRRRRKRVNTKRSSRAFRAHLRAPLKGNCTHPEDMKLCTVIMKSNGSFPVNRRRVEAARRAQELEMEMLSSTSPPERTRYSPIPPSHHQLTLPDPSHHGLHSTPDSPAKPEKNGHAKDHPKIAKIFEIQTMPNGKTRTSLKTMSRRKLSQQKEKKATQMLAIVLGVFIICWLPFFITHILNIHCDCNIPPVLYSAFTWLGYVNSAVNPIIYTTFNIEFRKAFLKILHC
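Calcium flux readout, no-wash dye, 1 read/s. Inducible HEK293 Trex D2 line, overnight 30 C. Compound alone 180 s (agonist flags), then EC20 dopamine, another 180 s to score potentiation.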
D2 ag-1: agonists of human D2 dopamine receptor (beta-arrestin). DiscoveRx PathHunter D2 beta-arrestin, luminescence, 90 min; 100% = 57 uM dopamine signal. activation, % (no concentration beside the values). hit rate 0.084% among 360,000. AID 624465; in the data active = activation above about 40%
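DiscoveRx PathHunter D2 beta-arrestin cells (2,100/well) attached overnight, then compound-stimulated 90 min at 37 C in HBSS/10 mM HEPES/0.1% Tween-20 buffer; beta-galactosidase complementation read by luminescence after 1 h at ambient temperature. Dopamine 57 uM final (EC100) as control.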
D2 antag: antagonizes the human D2 dopamine receptor | hit rate 2% among 340,000 | AID 485344 | inhibition, % at 10 µM | HEK293 TREx D2 cells, calcium flux, dopamine EC80 | P14416; in the data active = inhibition above about 30%; inactive = below that, where a call was filed
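Compounds are added to dye-loaded, induced HEK293 T-REx cells coupled to calcium release via D2; after a 3 min kinetic read an EC80 dopamine stimulus is given and fluorescence is recorded for 3 more min.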
D2 PAM-2: positive allosteric modulators of human D2 dopamine receptor; DiscoveRx D2 beta-arrestin cells, luminescence, 90 min; 100% = 57 uM dopamine signal; potentiation, % (concentration not given with the values); hit rate 0.23% among 360,000; AID 624464; P14416; in the data active = potentiation above about 50%
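PathHunter D2 cells, attached overnight at 37 deg C, received compound in DMSO plus dopamine at EC20 (50 nM final) for 90 min at 37 deg C. Beta-arrestin recruitment was read as luminescence after 1 h with detection reagent at ambient temperature.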
D2 ag-2: agonists of human D2 dopamine receptor. AID 485358. activation, % at 2 µM. P14416. hit rate 0.53% among 340,000. HEK293 T-REx D2 cells, calcium flux agonist mode;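 active = activation over 3 SD above normal in the single-dose calcium agonist read, cut at about 30% in these data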
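Tetracycline-induced HEK293 T-REx cells with force-coupled D2 receptor, plated overnight at 30 C, loaded with no-wash calcium dye. After a 10 s baseline, compound was pin-added and calcium flux read kinetically for 180 s; calcium rises flagged agonists.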
A number is an active result; 0 = inactive; - = no result given; ! = not confirmed by another sample.

SMILES	D2 PAM-1	D2 ag-1	D2 antag	D2 PAM-2	D2 ag-2
COc1ccccc1NS(=O)(=O)c1cccc(C(=O)NCC(c2ccco2)N2CCCCC2)c1 (stereo unspecified)	0	0	0	0	0
CCC(=O)N/N=C/c1ccc(OS(=O)(=O)c2ccccc2)cc1	0	0	0	0	0
COc1ccc(NC(=O)CCc2nc3c(C)nn(-c4ccc(C)cc4)c3n(C)c2=O)c(OC)c1	0	-	-	-	0
COc1ccccc1N1CCN(Cc2cc(=O)n3ccsc3n2)CC1	40.9	0	0	0	0
Cc1ccccc1C(=O)Nc1c2c(nn1C(C)(C)C)CS(=O)(=O)C2	0	0	0	0	0
O=C1CCN(Cc2ccccc2)CCN1[C@H](COc1ccccc1)Cc1ccccc1	0	0	0	0	0
OC(COc1ccccc1)CN1CCN(CC(O)COc2ccccc2)CC1 (stereo unspecified)	0	0	30	0	0
O=C(C1CC1)N1CCc2cc(Br)cc(S(=O)(=O)N3CCN(c4ccccn4)CC3)c21	0	0	46	0	0
CC(=O)c1ccc(OCC(O)CN2CCN(Cc3ccc4c(c3)OCO4)CC2)cc1 (stereo unspecified)	0	0	56!	0	0
CCOC(=O)C1CCCN(C(=O)Cn2ncc3c(C)n(Cc4ccccc4F)c(C)c3c2=O)C1 (stereo unspecified)	0	-	-	-	0
COc1ccc(NC(=O)c2ccc(-c3cccc(Cl)c3C)o2)cc1	0	-	-	-	0
CCC(C)(C)NC(=O)CN(C(=O)CCC(=O)Nc1nccs1)c1ccc2c(c1)OCCO2	30.8	0	0	0	0
CCn1cc([N+](=O)[O-])c(C(=O)Nc2ccc3c(c2)OCCO3)n1	0	0	69	0	0
CN1CCN(C2=Nc3cc(F)ccc3Cc3ccccc32)CC1	0	-	33	-	0
CSc1ccc(/C=C/C(=O)OCC(=O)N(C)CCC#N)cc1	0	0	0	0	0
CCN(CC)C(=O)C1CCCc2c1[nH]c1ccc(Cl)cc21 (stereo unspecified)	0	0	0	0	0
Cc1ccc(NC(=O)CCNS(=O)(=O)c2ccc3c(c2)CCCC(=O)N3)cc1	0	-	-	-	0
Cc1ccc(C(c2cc(Cl)c3cccnc3c2O)N2CCN(C)CC2)cc1 (stereo unspecified)	0	0	38.6	0	0
CN(C)S(=O)(=O)N1CCc2ccc(NC(=O)C3CCCO3)cc2C1 (stereo unspecified)	0	0	31	0	0
Cc1nc(-c2ccc(S(=O)(=O)Nc3cc(Cl)ccc3C)cc2)co1	0	-	-	-	0
COc1ccc(CNC(=O)[C@@H](Cc2ccccc2)NC(=O)CC[C@H]2O[C@@H](n3ccc(=O)[nH]c3=O)[C@H](O)[C@@H]2O)cc1	-	0	-	0	-
CCOc1ccccc1NC(=O)CSc1nc2c([nH]c3ccccc32)c(=O)n1-c1ccccc1	0	-	-	-	0
O=C(Nc1ccccc1N1CCOCC1)c1cc(-c2ccco2)nc2ccccc12	0	0	0	0	0
CC12C(=O)N(c3ccccc3C(=O)O)C(=O)C1C1C=CC2C1 (stereo unspecified)	0	0	36.2	0	0
COc1ccc(-n2c(=O)c3c4c(sc3n(CC(=O)N3CCCCC3C)c2=O)CCC4)c(OC)c1 (stereo unspecified)	0	-	-	-	0
SMILES	D2 PAM-1	D2 ag-1	D2 antag	D2 PAM-2	D2 ag-2
Cc1cc2c(N=O)c(NO)ccc2[nH]1	-	0	-	63	-
N#CC1=C(SCC(=O)NC2CC2)NC(=O)C(C#N)C12CCCCC2 (stereo unspecified)	0	0	0	0	0
O=C(NCCc1ccc(Cl)cc1)C1CCN(S(=O)(=O)c2cccs2)CC1	0	0	0	0	0
COc1ccc(S(=O)(=O)N2CCCCC2)cc1NC(=O)Cc1cccs1	0	0	37.9	0	0
O=C(OCC(=O)N1CCCc2ccccc21)c1ccc(C(F)(F)F)cc1	0	0	0	0	0
Cn1c(CCN2CCCCC2)nc2cc(NS(=O)(=O)c3ccc(F)cc3)ccc21	0	0	32	0	0
O=C(N/N=C/c1cccnc1)c1cc(-c2ccccc2Cl)nc2ccccc12	0	0	0	0	0
Cc1ccc(-c2nc(NCc3ccco3)c3ccccc3n2)cc1	0	0	0	0	0
COc1ccc(-n2ccnc(NCCc3ccccc3)c2=O)cc1OC	0	-	-	-	0
CCOCc1nc(N)nc(N)c1-c1cccc(Cl)c1	-	0	-	0	-
CCCC(=O)C1=C(O)C(C(=O)OC)C(C)(C)CC1=NC(C)C (stereo unspecified)	0	0	32.7	0	0
OCC1(Cc2ccc(F)cc2)CCCN(CCc2ccccc2)C1 (stereo unspecified)	0	0	0	0	0
Cc1c(O)ccc(C(=O)CN2CCN(c3ccccc3F)CC2)c1O	0	0	0	0	0
CCOC(=O)c1cn2nc(Oc3cccc(C(F)(F)F)c3)ccc2n1	0	0	0	0	0
CN(C)S(=O)(=O)c1cccc(NC(=O)CCNC(=O)Nc2ccccc2)c1	-	0	-	0	-
Cc1cccnc1NC(=O)CCc1c[nH]c2ccccc12	0	0	31	0	0
COc1cc(F)c(C2=CC(=O)C[C@H](c3ccc(Cl)cc3)C2)cc1F	0	0	34.8	0	0
COC(=O)c1cc2oc3ccccc3c2n1CC(=O)Nc1ccc(OC)c(OC)c1	0	-	-	-	0
COCCn1c(Cc2ccccc2)nnc1SCC(=O)NC1CC1	0	0	32	0	0
CCOc1ccc2ccccc2c1CNc1nnnn1C	0	0	-	0	-
CCn1c2ccccc2c2nnc(N3CCN(c4cccc(Cl)c4)CC3)nc21	0	-	-	-	0
CC1CCN(CCNC(=S)Nc2ccc(Cl)cc2)CC1	0	0	31	0	0
Cc1nc(N2CCC(C)CC2)c2nnn(Cc3ccccc3)c2n1	34	0	0	0	0
CCCN1CCC(NC(=O)Cc2ccccc2C)CC1	0	0	0	0	0
Brc1ccc(-c2noc(COc3ccc4c(c3)CCC4)n2)o1	0	0	43	0	0
Nc1cc(C(=O)OCC(=O)Nc2ccc(N3CCOCC3)cc2)ccc1Cl	0	0	48	0	0
O=C(NCCN1CCc2ccccc2C1)C1CCN(S(=O)(=O)N2CCCCC2)CC1	0	0	0	0	34
CC1(C)C(=O)NCCN1C(=O)CCC(=O)O	32.8	0	0	0	0
O=C(CC12CC3CC(CC(Br)(C3)C1)C2)NC1CCCC1	0	0	34	0	0
O=C(Nc1nnc(SCC(=O)N2CCCCC2)s1)C1CCCCC1	37.2	0	0	0	0
